The results in this text go back to ChEMBL document CHEMBL1201862, “PubChem BioAssay data set” (2004).

Hit rate of the full screen: of about 400,000 compounds, about 2,100 (0.53%) were called active. Not shown: some 14% with an inconclusive outcome. The rule behind the calls is not given here. The sample as a whole holds a higher share of actives than the screen did.

The target of the assay is Ataxin-2 (Homo sapiens) (UniProt Q99700). The assay is described as follows: qHTS for Inhibitors of ATXN expression. In kind it is functional. On the technique in general: Quantitative high-throughput screening tests each substance at several concentrations.
Ataxin-2 (Homo sapiens), sequence (Q99700 whole entry): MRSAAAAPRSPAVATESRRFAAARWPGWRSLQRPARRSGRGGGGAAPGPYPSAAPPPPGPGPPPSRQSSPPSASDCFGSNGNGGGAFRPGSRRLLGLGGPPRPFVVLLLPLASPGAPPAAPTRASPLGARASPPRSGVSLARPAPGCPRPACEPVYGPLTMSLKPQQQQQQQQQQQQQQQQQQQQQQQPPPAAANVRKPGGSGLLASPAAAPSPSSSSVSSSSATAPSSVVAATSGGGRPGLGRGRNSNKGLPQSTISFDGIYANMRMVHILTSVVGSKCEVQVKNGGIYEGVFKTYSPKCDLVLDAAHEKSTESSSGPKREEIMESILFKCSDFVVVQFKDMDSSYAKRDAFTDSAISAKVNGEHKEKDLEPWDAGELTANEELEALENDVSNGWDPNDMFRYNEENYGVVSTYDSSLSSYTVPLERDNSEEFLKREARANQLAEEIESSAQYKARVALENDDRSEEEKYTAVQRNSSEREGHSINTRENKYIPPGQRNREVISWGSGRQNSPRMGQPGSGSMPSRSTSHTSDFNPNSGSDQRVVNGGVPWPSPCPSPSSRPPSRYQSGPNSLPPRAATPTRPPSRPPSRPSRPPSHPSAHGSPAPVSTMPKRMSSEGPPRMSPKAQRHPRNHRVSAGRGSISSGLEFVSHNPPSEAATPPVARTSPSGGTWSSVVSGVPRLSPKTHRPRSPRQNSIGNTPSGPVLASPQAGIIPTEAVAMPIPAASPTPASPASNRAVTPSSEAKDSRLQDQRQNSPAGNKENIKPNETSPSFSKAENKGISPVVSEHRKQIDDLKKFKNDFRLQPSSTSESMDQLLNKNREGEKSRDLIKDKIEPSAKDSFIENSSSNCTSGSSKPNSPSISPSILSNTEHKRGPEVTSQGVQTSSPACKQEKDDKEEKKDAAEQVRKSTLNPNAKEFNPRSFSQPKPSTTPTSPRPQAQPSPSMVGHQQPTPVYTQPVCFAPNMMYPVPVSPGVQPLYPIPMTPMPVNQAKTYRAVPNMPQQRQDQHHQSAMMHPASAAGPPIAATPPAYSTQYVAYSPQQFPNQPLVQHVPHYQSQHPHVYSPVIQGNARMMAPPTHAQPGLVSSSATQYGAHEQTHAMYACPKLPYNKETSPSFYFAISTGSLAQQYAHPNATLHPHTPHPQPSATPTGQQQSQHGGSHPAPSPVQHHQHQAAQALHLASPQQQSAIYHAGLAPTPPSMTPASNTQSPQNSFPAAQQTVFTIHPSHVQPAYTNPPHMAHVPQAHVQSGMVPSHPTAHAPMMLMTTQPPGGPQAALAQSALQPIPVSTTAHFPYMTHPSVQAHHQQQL
Regarding `CC(C)C[C@H](NC(=O)c1[nH]cnc1C(=O)N1CCN(C(=O)OC(C)(C)C)CC1)C(=O)OCc1ccccc1`, the Potency is 35.5 µM (active).

With `O=C(Nc1ccc(S(=O)(=O)Nc2nccs2)cc1)c1nn(-c2ccccc2)ccc1=O`, the Potency entry was “inactive”.

Regarding `C=CCc1cc(/C=C2\C(=N)N3N=C(CC(=O)N4CCOCC4)SC3=NC2=O)cc(OC)c1O`, the Potency entry was “inactive”.

`CCOCCCn1c(=N)c(C(=O)NCCN2CCOCC2)cc2c(=O)n3cccc(C)c3nc21`: the Potency entry is “inactive”.

Consider `CCN(CC)S(=O)(=O)c1ccc(NC(=O)c2ccc3c(=O)n4c(nc3c2)CCCCC4)cc1`, for which the Potency was 11.2 µM (active).

On to `CCCCCC(=O)N1C[C@H](n2cc(COC(=O)c3ccccc3)nn2)[C@@H](O)C[C@@H]1c1ccc(Cl)cc1`, for which the Potency is 39.8 µM (active).

As for `COc1ccc(C(=O)N2C(=O)c3ccc(N)cc3C2=O)cc1`, the Potency result is “inactive”.

With `CNC(=O)/C(C#N)=C/c1ccc(-c2nc3ccccc3s2)o1`, the Potency result is “inactive”.

Turning to `CCN1C(=O)c2cccc3c(S(=O)(=O)NCc4cccnc4)ccc1c23`, the Potency entry was “inactive”.

Take `CCCS(=O)(=O)c1ccc(COC(=O)c2cccc(NC(=O)C(C)C)c2)cc1`: the Potency entry is “inactive”.

With `COCc1cc(O)nc(-c2ccc(C(F)(F)F)cc2)n1`, the Potency entry was “inactive”.

On to `CC1CCCCC1NC(=O)COC(=O)c1c2c(nc3ccccc13)/C(=C/c1ccco1)CC2` (centres undefined), for which the Potency entry is “inactive”.

Turning to `CCOCCCN=C(S)N1CCCN(c2nc3cc(C)cc(C)c3cc2C#N)CC1`, the Potency entry was “inactive”.

Regarding `N#Cc1c(N)n(-c2cccc(Cl)c2)c2nc3ccccc3nc12`, the Potency result is “inactive”.

On to `O=C(NNc1ccccc1)/C(=C\c1cccnc1)NC(=O)c1ccccc1`, for which the Potency entry was “inactive”.

For the compound `CCOc1ccccc1N(CC)C(=O)Cn1ncc2c1-c1ccccc1OC2`, the Potency is 39.8 µM (active).

Turning to `COc1ccc(NC(=O)c2sc3nc(C)c(C(=O)Nc4ccc(C)cc4C)c(-c4ccccc4Cl)c3c2N)cc1`, the Potency entry was “inactive”.

Turning to `CCOC(=O)c1c(NC(=O)c2ccc(S(=O)(=O)N(C)C3CCCCC3)cc2)sc2c1CCN(C(C)C)C2`, the Potency result was “inactive”.

As for `COCCn1c(=N)c(C(=O)NC2CCCC2)cc2c(=O)n3cc(C)ccc3nc21`, the Potency entry was “inactive”.

In the case of `O=C(NC1CCN(Cc2ccccc2)CC1)c1ccccc1Cl`, the Potency entry was “inactive”.

As to `CC(/C=C/C=C/c1ccccc1)=N\NC(=O)c1cccnc1`, the Potency entry was “inactive”.

Take `C=CCNC(=O)c1cc2c(=O)n3cccc(C)c3nc2s1`: the Potency result was “inactive”.

Turning to `COC(=O)[C@]12CCCCC=C1N(Cc1ccc(Cl)cc1Cl)C(=O)[C@H](CC(=O)N1CCN(C(=O)C3CC3)CC1)C2`, the Potency was 35.5 µM (active).

Regarding `O=C(CCCCCn1c(=S)[nH]c2ccc(N3CCOCC3)cc2c1=O)NCCc1ccccc1`, the Potency entry was “inactive”.

As for `COc1ccc(C)cc1NC(=O)CN(C)S(=O)(=O)c1ccc2c(c1)CC(C)N2C(C)=O` (centres undefined), the Potency result was “inactive”.

Take `Cc1cc(Cl)ccc1C(=O)C1CCCN(C(=O)/C=C/c2cnn(C)c2)C1` (centres undefined): the Potency result was “inactive”.

Consider `O[C@H]1CN(CC2CCCCC2)[C@@H](c2ccc(Cl)cc2)C[C@@H]1n1cc(C2CC2)nn1`, for which the Potency is 20 µM (active).

Consider `O=C(OCC1CCNCC1)c1ccc(F)cc1`, for which the Potency entry was “inactive”.

Take `COc1cccc(NC(=O)CSc2nc3ccc(NC(=O)c4ccco4)cc3s2)c1`: the Potency was 35.5 µM (active).
